Results reported in PubChem BioAssay AID1159580 (chemical genetic matrix, 2015).
“And” between values parts separate entries of the source, which are not always exact repeats. Equal entries are not always repeated. Among all 5,500 compounds or so, about 2,000 (36%) were called active. Roughly 18% stayed inconclusive and do not appear here. No stated cut-off is given here; in the data, active means normalized growth mostly below about 0.91 (no sharp cut-off); inconclusive means no clear call, values can overlap the other calls; inactive means mostly above about 0.92. This is one part of the list.

Experiment: chemical genetic growth profiling, strain panel (AID 1159580);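 further: tested at 20 µM; growth read once vehicle control cultures reached saturation at 30 °C; 1 = growth at the plate median or of vehicle wells; lower values mean less growth of the strain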
Conditions: S. cerevisiae deletion strains, growth OD

Measured: normalized growth

O=C1C[C@@H](c2ccc(O)cc2)Oc2cc(O)cc(O)c21
inactive: locus YAL013W, strain DEP1, hits give low values 1.02 | locus YAL021C, strain ccr4, hits give low values 0.987 | locus YAL026C, strain drs2, hits give low values 0.969 | locus YAL030W, strain snc1, hits give low values 0.953 | locus YBL061C, strain skt5, hits give low values 0.974 | locus YBR009C, strain hhf1, hits give low values 0.959 | locus YBR021W, strain FUR4, hits give low values 0.995 | locus YBR023C, strain chs3, hits give low values 0.955 | locus YBR171W, strain sec66, hits give low values 0.989 | locus YBR229C, strain ROT2, hits give low values 1.02 | locus YBR231C, strain swc5, hits give low values 0.972 | locus YBR279W, strain paf1, hits give low values 0.97 | locus YCL011C, strain gbp2, hits give low values 0.952 | locus YCL016C, strain dcc1, hits give low values 0.969 | locus YCL029C, strain bik1, hits give low values 1.03 | locus YCL061C, strain MRC1, hits give low values 0.979 | locus YCL069W, strain vba3, hits give low values 0.966 | locus YCR088W, strain abp1, hits give low values 0.955 | locus YDL005C, strain med2, hits give low values 0.978 | locus YDL035C, strain GPR1, hits give low values 1.01 | locus YDL040C, strain nat1, hits give low values 0.976 | locus YDL074C, strain BRE1, hits give low values 1.01 | locus YDL101C, strain DUN1, hits give low values 1.01 | locus YDL134C, strain PPH21, hits give low values 1.01 | locus YDL185W, strain tfp1, hits give low values 1.01 | locus YDL192W, strain arf1, hits give low values 1.01 | locus YDR001C, strain nth1, hits give low values 0.964 | locus YDR069C, strain doa4, hits give low values 0.944 | locus YDR101C, strain arx1, hits give low values 1.01 | locus YDR137W, strain rgp1, hits give low values 0.955 | locus YDR150W, strain NUM1, hits give low values 1.01 | locus YDR159W, strain sac3, hits give low values 0.942 | locus YDR162C, strain NBP2, hits give low values 1.01 | locus YDR195W, strain ref2 0.931 | locus YDR297W, strain sur2, hits give low values 0.97 | locus YDR318W, strain mcm21, hits give low values 1.01 | locus YDR334W, strain swr1, hits give low values 0.962 | locus YDR335W, strain msn5, hits give low values 0.979 | locus YDR388W, hits give low values 1.01 | locus YDR392W, strain spt3, hits give low values 0.862 | locus YDR502C, strain sam2, hits give low values 1.01 | locus YEL003W, strain gim4, hits give low values 0.977 | locus YEL037C, strain rad23, hits give low values 0.968 | locus YEL061C, strain CIN8 (second series), hits give low values 0.949 | locus YEL061C, strain CIN8, hits give low values 1.01 | locus YER015W, strain faa2, hits give low values 0.982 | locus YER016W, strain bim1, hits give low values 0.971 | locus YER110C, hits give low values 1.02 | locus YER111C, strain swi4, hits give low values 0.958 | locus YER155C, strain BEM2 (second series), hits give low values 0.875 | locus YER155C, strain BEM2, hits give low values 1.01 | locus YER167W, strain BCK2, hits give low values 1.01 | locus YFR010W, strain ubp6, hits give low values 0.924 | locus YGL078C, strain dbp3, hits give low values 1.02 | locus YGL086W, strain mad1, hits give low values 1.01 | locus YGL167C, strain pmr1, hits give low values 0.949 | locus YGL173C, strain kem1, hits give low values 0.969 | locus YGL227W, strain vid30, hits give low values 0.948 | locus YGL240W, strain doc1, hits give low values 0.944 | locus YGL248W, strain PDE1, hits give low values 1.01 | locus YGL253W, strain hxk2, hits give low values 0.983 | locus YGR078C, strain PAC10, hits give low values 1.01 | locus YGR135W, strain pre9, hits give low values 1 | locus YGR229C, strain SMI1, hits give low values 1.01 | locus YGR252W, strain gcn5, hits give low values 0.988 | locus YHR013C, strain ard1, hits give low values 0.933 | locus YHR027C, strain rpn1, hits give low values 0.971 | locus YHR030C, strain SLT2, hits give low values 1.01 and 0.975 | locus YHR079C, strain IRE1 (second series), hits give low values 1.01 | locus YHR079C, strain IRE1, hits give low values 0.977 | locus YHR094C, strain hxt1, hits give low values 1 | locus YHR129C, strain ARP1, hits give low values 1.01 | locus YHR142W, strain chs7, hits give low values 0.942 | locus YHR200W, strain rpn10, hits give low values 1.01 | locus YIL066C, strain RNR3, hits give low values 1.02 | locus YIL073C, strain SPO22, hits give low values 1.05 | locus YIL125W, strain kgd1, hits give low values 1.01 | locus YIR030C, strain dcg1, hits give low values 1.02 | locus YJL092W, strain hpr5, hits give low values 0.977 | locus YJL095W, strain BCK1 (second series), hits give low values 0.976 | locus YJL095W, strain BCK1, hits give low values 0.997 and 0.98 | locus YJL115W, strain asf1, hits give low values 0.964 | locus YJL129C, strain trk1, hits give low values 0.947 | locus YJL134W, strain LCB3, hits give low values 1.01 | locus YJL154C, strain vps35, hits give low values 0.967 | locus YJL164C, strain tpk1, hits give low values 0.97 | locus YJL166W, strain qcr8, hits give low values 0.968 | locus YJL168C, strain set2, hits give low values 1.02 | locus YJL187C, strain SWE1 (second series), hits give low values 1.02 | locus YJL187C, strain SWE1, hits give low values 0.965 | locus YJR043C, strain POL32, hits give low values 1.01 | locus YJR066W, strain TOR1, hits give low values 0.935
